# Several values for one entry are separate records, joined by “and”; a condition that tells them apart may be missing. Equal entries are not always repeated. Records with an inconclusive call do not appear. Entries that show only a call come without a potency. The source holds several records for some structures; these can differ, active in one and inactive in another. Activity calls are given as the source filed them. Unless noted, calls come from the whole dose curve; as a rule, active = well fitted curve in the direction sought with a large enough effect; inconclusive = small, poorly fitted or top-dose-only effect, or another doubt; inactive = no such curve, though single readings can be large; an effect the other way counts as inactive or inconclusive.
# Experiments:
# [1] = biological target: Cytochrome P450 2C9 (Homo sapiens) (UniProt P11712); experiment: Cytochrome P450 family 2 subfamily C member 9 (CYP2C9) small molecule antagonists: luciferase biochemical (cell-free) qHTS assay (AID 1645842; active = well fitted curve in the direction sought with a large enough effect in the repeat runs; an effect the other way counts as inactive or inconclusive; note: nearly all actives have a fitted effect of over 55% in size; note: potency is the fitted concentration of half-maximal effect); details: P450-Glo CYP2C9 enzyme assay, luciferin luminescence; series mostly up to 57.4 µM
# How it was run: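 Luminescence, after 20 min with luciferin detection reagent, reflected CYP2C9 turnover during a 1 h NADPH-driven reaction at 37C. Enzyme-substrate mix contained 0.4% bovine serum albumin and was preincubated with compound 10 min at room temperature.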
# Papain (Carica papaya) = Papain (Carica papaya) (UniProt P00784); experiment: Primary qHTS assay for inhibitors of the protease papain (AID 1645873); details: papain Z-FR-AMC cleavage, AMC fluorescence; series mostly up to 49.8 µM;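 note: papain turnover of Z-FR-AMC read as the AMC fluorescence gain over 10 min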; note: potency is the fitted concentration of half-maximal effect
# [2] = Primary qHTS for inhibitors of nuclear receptor binding SET domain protein 2 (NSD2) in an isogenic RCH-ACV NSD2 p.E1099K mutant (9B) (AID 1645876); details: RCH-ACV NSD2 E1099K (9B) viability, CellTiter-Glo, 72 h; series mostly up to 44.9 µM; note: nearly all actives have a fitted effect of over 70% in size; note: potency is the fitted concentration of half-maximal effect
# [3] = biological target: Cytochrome P450 2D6 (Homo sapiens) (UniProt P10635); experiment: Cytochrome P450 family 2 subfamily D member 6 (CYP2D6) small molecule antagonists: luciferase biochemical (cell-free) qHTS assay (AID 1645840; active = well fitted curve in the direction sought with a large enough effect in the repeat runs; an effect the other way counts as inactive or inconclusive; note: nearly all actives have a fitted effect of over 55% in size; note: potency is the fitted concentration of half-maximal effect); details: P450-Glo CYP2D6 enzyme, luciferin luminescence, 1 h; series mostly up to 57.4 µM
# How it was run: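 P450-Glo luminescent screen: recombinant CYP2D6 enzyme–proluciferin substrate mix preincubated with compound 10 min at room temperature, then NADPH regeneration added for 1 h at room temperature. Detection reagent added for 20 min; luciferin light read as relative luminescence units.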
# [4] = A High-Content qHTS Against Drug Library for the Identification of Small Molecules that Inhibit DYT1 Early Onset Primary Dystonia-Associated Cell Pathology (AID 1645839; calls by dose curve); details: HEK293 Flp-In EGFP-delE TorsinA, punctate imaging, 48 h; series mostly up to 46.1 µM
# How it was run: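 Flp-In T-REx 293 cells with tetracycline-inducible EGFP-delE hTOR1A (WT EGFP-hTOR1A as reference), 800 cells/well; compound added with tetracycline, 48 h at 37 C. Fixed, permeabilized cells imaged; %pathology (punctate TorsinA) primary, cell count counterscreen.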
# [5] = Primary qHTS for inhibitors of nuclear receptor binding SET domain protein 2 (NSD2) in an RCH-ACV wild type WT cells (2C) (AID 1645877); details: RCH-ACV (leukaemia line) NSD2 WT (2C) viability, CellTiter-Glo, 72 h; series mostly up to 44.9 µM; note: nearly all actives have a fitted effect of over 70% in size; note: potency is the fitted concentration of half-maximal effect
# [6] = biological target: Rap guanine nucleotide exchange factor 3 (Homo sapiens) (UniProt O95398); experiment: Confirmatory qHTS for agonist of cAMP-regulated guanine nucleotide exchange factor 3 (EPAC1) (AID 1645881); details: EPAC1 Rap1B BODIPY-GDP exchange fluorescence; series mostly up to 154 µM;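 note: EPAC1 catalysed release of BODIPY-GDP from Rap1B seen as fluorescence loss; nearly all actives have a fitted effect of over 75% in size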
# [7] = biological target: Rap guanine nucleotide exchange factor 3 (Homo sapiens) (UniProt O95398); experiment: Confirmatory qHTS for antagonist of cAMP-regulated guanine nucleotide exchange factor 3 (EPAC1) (AID 1645880); details: EPAC1 Rap1B-BODIPY-GDP exchange, fluorescence; series mostly up to 115 µM; note: nearly all actives have a fitted effect of over 55% in size
# How it was run: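 Nucleotide exchange uses 100 nM EPAC1, 250 nM RAP1B-BODIPY-GDP and 50 uM GDP, with compounds in a concentration-titration series. After 5 min at room temperature, fluorescence (480 nm ex/540 nm em) is read every 5 min for 30 min. Data are normalized to control ATA and DMSO.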
# Chain of Papain (Carica papaya) (P00784 whole entry, looked up, the tested form may be a part): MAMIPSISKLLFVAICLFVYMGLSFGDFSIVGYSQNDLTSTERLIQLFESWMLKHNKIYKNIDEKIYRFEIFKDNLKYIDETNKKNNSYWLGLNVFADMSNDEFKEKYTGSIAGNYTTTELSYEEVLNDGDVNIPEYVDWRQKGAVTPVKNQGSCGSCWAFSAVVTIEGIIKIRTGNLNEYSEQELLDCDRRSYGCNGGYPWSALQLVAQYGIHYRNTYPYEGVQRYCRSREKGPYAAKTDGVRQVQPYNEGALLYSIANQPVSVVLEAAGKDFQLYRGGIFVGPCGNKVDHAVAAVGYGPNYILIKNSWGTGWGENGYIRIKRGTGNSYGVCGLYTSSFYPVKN
# Chain of Cytochrome P450 2C9 (Homo sapiens) (P11712 whole entry, looked up): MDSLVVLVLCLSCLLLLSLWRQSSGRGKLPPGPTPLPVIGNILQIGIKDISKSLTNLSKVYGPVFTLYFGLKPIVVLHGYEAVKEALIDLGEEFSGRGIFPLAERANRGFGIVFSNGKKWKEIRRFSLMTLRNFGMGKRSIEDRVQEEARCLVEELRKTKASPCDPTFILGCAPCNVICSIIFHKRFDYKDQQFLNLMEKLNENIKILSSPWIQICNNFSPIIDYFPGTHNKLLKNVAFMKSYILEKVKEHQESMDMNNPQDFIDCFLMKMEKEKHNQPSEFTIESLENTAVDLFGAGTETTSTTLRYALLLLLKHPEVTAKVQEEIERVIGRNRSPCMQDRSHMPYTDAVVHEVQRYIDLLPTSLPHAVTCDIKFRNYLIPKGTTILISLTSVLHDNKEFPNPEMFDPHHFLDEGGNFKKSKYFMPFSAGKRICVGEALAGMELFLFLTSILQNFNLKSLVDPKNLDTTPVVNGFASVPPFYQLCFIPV
# Chain of Cytochrome P450 2D6 (Homo sapiens) (P10635 whole entry, looked up): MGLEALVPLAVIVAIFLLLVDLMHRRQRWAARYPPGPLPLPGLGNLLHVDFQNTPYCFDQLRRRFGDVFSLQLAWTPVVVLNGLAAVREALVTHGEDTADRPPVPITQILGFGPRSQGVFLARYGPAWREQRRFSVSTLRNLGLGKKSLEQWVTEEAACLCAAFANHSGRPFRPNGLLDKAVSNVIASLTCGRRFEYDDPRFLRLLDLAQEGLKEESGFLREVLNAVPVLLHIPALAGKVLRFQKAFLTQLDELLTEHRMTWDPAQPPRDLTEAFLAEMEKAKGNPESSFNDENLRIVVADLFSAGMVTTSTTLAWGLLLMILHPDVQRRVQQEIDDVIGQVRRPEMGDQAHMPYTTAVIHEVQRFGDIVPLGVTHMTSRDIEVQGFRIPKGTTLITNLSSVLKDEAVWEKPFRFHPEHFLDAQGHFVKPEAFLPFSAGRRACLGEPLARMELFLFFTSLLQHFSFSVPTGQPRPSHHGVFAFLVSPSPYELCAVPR
# Chain of Rap guanine nucleotide exchange factor 3 (Homo sapiens) (O95398 whole entry, looked up): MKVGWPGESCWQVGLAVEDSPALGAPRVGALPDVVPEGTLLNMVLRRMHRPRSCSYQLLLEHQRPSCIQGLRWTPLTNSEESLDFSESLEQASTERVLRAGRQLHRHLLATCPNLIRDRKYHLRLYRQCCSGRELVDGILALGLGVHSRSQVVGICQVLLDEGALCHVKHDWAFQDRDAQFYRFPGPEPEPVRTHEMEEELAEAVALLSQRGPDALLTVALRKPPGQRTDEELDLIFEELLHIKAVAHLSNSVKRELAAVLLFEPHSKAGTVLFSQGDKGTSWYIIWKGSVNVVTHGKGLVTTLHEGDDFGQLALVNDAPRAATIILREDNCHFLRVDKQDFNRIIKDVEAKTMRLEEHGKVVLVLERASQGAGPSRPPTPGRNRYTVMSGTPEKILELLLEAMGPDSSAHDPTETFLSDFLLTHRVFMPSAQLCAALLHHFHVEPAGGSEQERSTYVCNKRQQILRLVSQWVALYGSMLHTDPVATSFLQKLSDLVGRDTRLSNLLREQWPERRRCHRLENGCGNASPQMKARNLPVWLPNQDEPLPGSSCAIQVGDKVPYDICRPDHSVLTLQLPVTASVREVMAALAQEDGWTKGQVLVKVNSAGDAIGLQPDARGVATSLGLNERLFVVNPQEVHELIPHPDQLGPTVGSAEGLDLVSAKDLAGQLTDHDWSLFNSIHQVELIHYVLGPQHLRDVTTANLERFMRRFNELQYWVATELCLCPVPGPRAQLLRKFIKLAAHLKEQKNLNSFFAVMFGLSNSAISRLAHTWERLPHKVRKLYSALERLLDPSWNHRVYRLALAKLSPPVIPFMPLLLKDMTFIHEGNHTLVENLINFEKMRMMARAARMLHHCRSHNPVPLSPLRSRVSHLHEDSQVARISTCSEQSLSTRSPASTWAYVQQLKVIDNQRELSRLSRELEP
compound,measurement,setting,value
CC#C[C@]1(O)CC[C@H]2[C@@H]3CCC4=CC(=O)CCC4=C3[C@@H](c3ccc(N(C)C)cc3)C[C@@]21C,Potency,[1],1.74 µM (active)
same,Potency,Papain (Carica papaya),inactive
same,Potency,[2],23.5 µM (active)
Cc1ccc(-c2cc(C(F)(F)F)nn2-c2ccc(S(N)(=O)=O)cc2)cc1,Potency,[3],13.8 µM (active)
same,Potency,[1],12.3 µM (active)
same,Potency,Papain (Carica papaya),inactive
CN1CCN(C2=Nc3cc(Cl)ccc3Nc3ccccc32)CC1,Potency,Papain (Carica papaya),inactive
CN(C)c1nc(N(C)C)nc(N(C)C)n1,Potency,[4],inactive
same,Potency,Papain (Carica papaya),inactive
same,Potency,[2],inactive
same,Potency,[5],inactive
O=C(Nc1ccc([N+](=O)[O-])cc1Cl)c1cc(Cl)ccc1O,Potency,[3],13.5 µM (active)
same,Potency,[1],4.77 µM (active)
same,Potency,Papain (Carica papaya),inactive
same,Potency,[2],11.8 µM (active)
same,Potency,[5],11.8 µM (active)
CC12CC3CC(C)(C1)CC(N)(C3)C2,Potency,[3],inactive
same,Potency,Papain (Carica papaya),inactive
same,Potency,[2],inactive
COc1ccccc1OCC(O)CN1CCN(CC(=O)Nc2c(C)cccc2C)CC1 (centres undefined),Potency,[4],inactive
same,Potency,Papain (Carica papaya),inactive
same,Potency,[2],inactive
same,Potency,[5],inactive
CC(CCc1ccc(O)cc1)NCCc1ccc(O)c(O)c1 (centres undefined),Potency,[1],inactive
same,Potency,Papain (Carica papaya),inactive
O=c1c(O)c(-c2ccc(O)c(O)c2)oc2cc(O)cc(O)c12,Potency,Papain (Carica papaya),inactive
same,Potency,[2],11.9 µM (active) and inactive and 9.2 µM (active)
same,Potency,[5],inactive and 14.6 µM (active)
same,Potency,[6],inactive
Clc1ccccc1C(c1ccccc1)(c1ccccc1)n1ccnc1,Potency,[3],9.77 µM (active)
same,Potency,[1],0.977 µM (active)
same,Potency,Papain (Carica papaya),inactive
same,Potency,[2],10.5 µM (active)
same,Potency,[5],9.34 µM (active)
same,outcome,[7],inactive
same,Potency,[6],inactive
O=C1Cc2cc(CCN3CCN(c4nsc5ccccc45)CC3)c(Cl)cc2N1,Potency,[3],9.77 µM (active)
same,Potency,Papain (Carica papaya),3.55 µM (active)
same,Potency,[2],15 µM (active)
same,Potency,[5],20.5 µM (active)
COc1ccc(CCN(C)CCCC(C#N)(c2ccc(OC)c(OC)c2)C(C)C)cc1OC (centres undefined),Potency,[3],inactive
CCCNCC(O)COc1ccccc1C(=O)CCc1ccccc1 (centres undefined),Potency,Papain (Carica papaya),inactive
same,Potency,[2],18.6 µM (active)
same,Potency,[5],15 µM (active) and 16.6 µM (active)

# Reference: PubChem BioAssay (NCATS)
